Measurements published in PubChem BioAssay (NCI).
Compounds without any hit were thinned out: in the full panel of roughly 83,000, 20% have a hit.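 In brief: 96-well plates, 48 h treatment, single concentration, percent growth endpoint.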 A number with no mark means an inactive call. Calls of active or inactive are those of the source. How the source made its calls: active means growth percent below 10; inactive means the rest.

Key:
Experiment in all cases: NCI-60 one-dose screen, 48 h (100 = growth as untreated, 0 = no growth, -100 = all killed)
Settings in all cases: 10 µM unless noted
[1] = test system: SR leukemia
[2] = test system: RPMI-8226 leukemia
[3] = test system: OVCAR-8 ovarian
[4] = test system: OVCAR-5 ovarian
[5] = test system: OVCAR-4 ovarian
[6] = test system: SK-OV-3 ovarian
[7] = test system: IGROV1 ovarian
[8] = test system: OVCAR-3 ovarian
[9] = test system: HS 578T breast
[10] = test system: NCI/ADR-RES ovarian
[11] = test system: MDA-MB-435 melanoma
[12] = test system: SW-620 colon
[13] = test system: MCF7 breast
[14] = test system: HCT-116 colon
[15] = test system: HCC-2998 colon
[16] = test system: KM12 colon
[17] = test system: BT-549 breast
[18] = test system: T-47D breast

Row | Compound | growth [1] | growth [2] [%] | growth [3] | growth [4] [%] | growth [5] | growth [6] | growth [7] [%] | growth [8] | growth [9] [%] | growth [10] [%] | growth [11] | growth [12] | growth [13] | growth [14] | growth [15] [%] | growth [16] [%] | growth [17] [%] | growth [18]
1 | C/C(=N\Nc1ccc([N+](=O)[O-])cc1[N+](=O)[O-])c1ccc(Br)cc1 | 84.4% | 93.1 | 96.8% | 123 | 105% | 108% | 110 | 99.7% | 104 | 106 | 98.4% | 101% | 97.2% | 102% | 99.4 | 93.3 |  | 
2 | CC(C)(N)CO[C@H]1C[C@H]2CC[C@@]1(C)C2(C)C | 106% | 108 | 102% | 95 | 104% | 112% | 106 | 93.6% | 81.9 | 103 | 94.7% | 88.1% | 92.5% | 89.9% | 102 | 94.1 | 93.5 | 
3 | O=C(Oc1ccccc1Cl)c1ccc(Cl)cc1Cl | 104% | 98.9 | 101% | 109 | 109% | 99.6% | 108 | 107% | 93.8 | 103 | 95.4% | 98.9% | 84.6% | 95.2% | 102 | 87.4 |  | 
4 | COC(=O)c1cccc([N+](=O)[O-])c1 | 99% | 102 | 107% | 111 | 130% | 115% | 111 | 108% | 102 | 102 | 117% | 105% | 104% | 110% | 99.7 | 103 | 131 | 
5 | O=C(OCC1CCCO1)c1ccc([N+](=O)[O-])cc1 (configuration not stated) | 116% | 103 | 99.2% | 109 | 117% | 97.9% | 101 | 111% | 96.7 | 103 | 109% | 91.8% | 95.6% | 103% | 117 |  |  | 84.8%
6 | Cc1ccc(OC(=O)c2ccccc2)cc1 | 102% | 113 | 101% | 100 | 114% | 107% | 132 | 115% | 141 | 113 | 112% | 111% | 97.4% | 105% | 107 | 108 |  | 108%
7 | NC(=S)N/N=C/c1ccc(Cl)cc1 | 97.1% | 97.8 | 92.9% | 108 | 97.3% | 118% | 107 | 116% | 112 | 100 | 110% |  | 93.4% | 100% | 96.2 | 113 |  | 86.8%
8 | CCC(=O)Oc1ccc2ccccc2c1 | 106% | 100 | 100% | 103 | 101% | 98.9% | 106 | 108% | 81 | 96.8 | 101% | 85.7% | 101% | 102% | 88.7 | 99.6 |  | 74.9%
9 | CCCNS(=O)(=O)c1ccc(Cl)cc1 | 98.9% | 99.7 | 104% | 110 | 102% | 99.6% | 105 | 109% | 88.1 | 101 | 93.3% | 96.2% | 93.3% | 103% | 98.9 | 99.6 |  | 
10 | N#Cc1ccc2nc[nH]c2c1 | 106% | 108 | 104% | 108 | 109% | 109% | 115 | 102% | 100 | 110 | 109% | 104% | 96.8% | 105% | 110 |  |  | 107%
11 | O=Cc1c(O)c2ccccc2[nH]c1=O | 114% | 109 | 95.1% | 98.5 | 106% | 105% | 104 | 134% | 106 | 104 | 118% | 93.8% | 95.7% | 89.4% |  | 139 |  | 106%
12 | Cc1ccc(S(=O)(=O)CCCl)cc1 | 90% | 101 | 101% | 101 | 107% | 124% | 123 | 131% | 102 | 105 | 117% | 110% | 100% | 118% | 104 | 111 |  | 106%
13 | Cc1[nH]nc(C(N)=O)c1[N+](=O)[O-] | 84.7% | 96.3 | 108% | 104 | 122% | 101% | 115 | 101% | 87.7 | 102 | 105% | 91% | 97.4% | 99.9% | 106 | 103 | 109 | 
14 | CC1(C)CC(=O)C=C(N)C1 | 108% | 178 | 97.1% | 89.3 | 91.7% | 145% | 101 | 106% | 77.9 | 83.4 | 99.2% | 96% | 160% | 102% | 45.4 | 124 |  | 141%
15 | CC(=O)c1ccc(C)cc1 | 112% | 113 | 108% | 104 | 112% | 121% | 98.1 | 111% | 94.9 | 106 | 112% | 106% | 100% | 105% | 105 | 106 |  | 120%
16 | CSCCC(NC(=O)C(Cl)Cl)C(=O)O (configuration not stated) | 91.5% | 101 | 96.7% | 94.7 | 115% | 85.6% | 105 | 106% | 97.8 | 106 |  | 100% | 95.3% | 91.2% | 98.8 | 106 | 102 | 82.9%
17 | CC(=O)NC(O)C(Cl)Cl (configuration not stated) | 97.2% | 95.8 | 96.4% | 97.2 | 97.5% | -22.9% (active) | 107 | 74.5% | 107 | 98.5 | 103% | 114% | 93.7% | 114% | 98.4 | 103 | 85.9 | 
18 | CC(CC(CCC(=O)O)(c1ccccc1)c1ccccc1)N(C)C (configuration not stated) | 98.6% | 109 | 94.4% | 98.4 | 96.1% | 97.6% | 107 | 67.3% | 106 | 108 | 105% | 109% | 91.2% | 97.2% | 106 | 109 | 68.1 | 
19 | Nc1cc2ccccc2c(O)c1O | 0.498% (active) | 12.7 | -69.9% (active) | 76.1 | -97.7% (active) | 79.3% | 67.3 | -39.9% (active) | 81.7 | 55.3 | -81.1% (active) | -33.6% (active) | -43.2% (active) | -66.9% (active) | 113 | 62.3 |  | -0.96% (active)
20 | CC(=O)[C@@]1(O)CC[C@H]2[C@@H]3CC[C@@H]4CC(=O)CC[C@]4(C)[C@H]3[C@@H](O)C[C@@]21C | 87.9% | 97.9 | 101% | 91.7 | 111% | 82.7% | 103 | 109% | 101 | 103 |  |  | 93.6% | 107% | 98.4 | 101 | 102 | 88.2%
